Among the data in PubChem BioAssay (EPA / NIEHS) are AC50 and outcome values, retold here.

Molecules are shown by their SMILES. Values joined by “and” are separate entries in the source; they are usually repeats but may differ in a detail not shown here. Equal values may be shown once. Records with an inconclusive call do not appear. Active and inactive are the calls of the source. The calls were made as follows, unless noted: active = hit-call score of the fitted dose curve at least 0.9, where 1 is the maximum; inactive = score below 0.9.

System in one test: not listed separately
As to the kind of experiment: CCTE_Mundy_HCI_Cortical_Synap_Neur_Matur_NeuriteCount: CCTE's Synaptogenesis and Neurite Maturation Assay in rat cortical cells for Neurite Count, Mundy Lab (AID 2284222).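 As to outcome: exposure from day 7 to day 12 in vitro with readout at day 12.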
Conditions: not given
An outline of the steps: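 In this multiplexed morphology readout, rat primary cortical neurons are fixed at DIV 12 following dosing at DIV 7 and stained for MAP2, synaptophysin and nuclei. High-content image analysis yields neurite count.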
As to `OC(Cc1ccccc1Cl)(Cn1[nH]cnc1=S)C1(Cl)CC1` (stereo not given), the AC50 is 50 µM (active).
Turning to `Cc1ccccc1OP(=O)(Oc1ccccc1C)Oc1ccccc1C`, the call was inactive.
For the compound `CNC(=O)CSP(=O)(OC)OC`, the compound was called inactive.
Take `CC1(C)[C@H](C(=O)O[C@H](C#N)c2cccc(Oc3ccccc3)c2)[C@@H]1/C=C(\Cl)C(F)(F)F`: the concentration at half-maximal activity (AC50) was 3.48 µM (active).
For the compound `CCOCn1c(-c2ccc(Cl)cc2)c(C#N)c(Br)c1C(F)(F)F`, the AC50 was 16.4 µM (active).
With `Cc1cc(C(F)(C(F)(F)F)C(F)(F)F)ccc1NC(=O)c1cccc(I)c1C(=O)NC(C)(C)CS(C)(=O)=O`, the compound was classed as inactive.
For the compound `CC(C)[C@@H](Nc1ccc(C(F)(F)F)cc1Cl)C(=O)OC(C#N)c1cccc(Oc2ccccc2)c1` (stereo not given in full), the compound was classed as inactive.
With `CS(=O)(=O)c1ccc(C(=O)C2C(=O)CCCC2=O)c(Cl)c1COCC(F)(F)F`, the result was inactive.
Turning to `NC(=O)c1ccc(N)nc1`, the concentration at half-maximal activity (AC50) is 18.7 µM (active).

System in a further test: not listed separately
The experiment in a line: CCTE_Mundy_HCI_Cortical_Synap_Neur_Matur_CellBodySpotCount: CCTE's Synaptogenesis and Neurite Maturation Assay in rat cortical cells for Cell Body Spot Count, Mundy Lab (AID 2284223).
Conditions: not given
The method in brief: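 Read-out: cell body-associated synaptophysin puncta per neuron, imaged after MAP2, synaptophysin and Hoechst staining. Rat cortical cells, AraC DIV 5, chemical dosing DIV 7, fixation DIV 12. Activity fitted in positive direction relative to DMSO baseline.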
As for `OC(Cc1ccccc1Cl)(Cn1[nH]cnc1=S)C1(Cl)CC1` (stereo not given), the compound was classed as inactive.
Consider `Cc1ccccc1OP(=O)(Oc1ccccc1C)Oc1ccccc1C`, for which the AC50 is 4.04 µM (active).
With `CNC(=O)CSP(=O)(OC)OC`, the call was inactive.
As for `CC1(C)[C@H](C(=O)O[C@H](C#N)c2cccc(Oc3ccccc3)c2)[C@@H]1/C=C(\Cl)C(F)(F)F`, the AC50 was 3.52 µM (active).
`CCOCn1c(-c2ccc(Cl)cc2)c(C#N)c(Br)c1C(F)(F)F`: the concentration at half-maximal activity (AC50) was 18.9 µM (active).
`Cc1cc(C(F)(C(F)(F)F)C(F)(F)F)ccc1NC(=O)c1cccc(I)c1C(=O)NC(C)(C)CS(C)(=O)=O`: the call was inactive.
Still for that read-out and setting: as for `CC(C)[C@@H](Nc1ccc(C(F)(F)F)cc1Cl)C(=O)OC(C#N)c1cccc(Oc2ccccc2)c1` (stereo not given in full), the entry is “inactive”.
In the case of `CS(=O)(=O)c1ccc(C(=O)C2C(=O)CCCC2=O)c(Cl)c1COCC(F)(F)F`, the compound was classed as inactive.
Same read-out and setting: as for `NC(=O)c1ccc(N)nc1`, the entry is “inactive”.

System in the next test: not listed separately
The experiment in a line: CCTE_Mundy_HCI_hNP1_Pro_ResponderAvgInten: CCTE's Proliferation Assay in human neuroprogenitor cells, Mundy Lab (AID 2284224; active = hit-call score of the fitted dose curve at least 0.9, where 1 is the maximum;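 also: human neural progenitor cells hNP1 derived from WA09 embryonic stem cells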).
Conditions: not given
The method in brief: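 Proliferation was scored as BrdU labelling intensity in human neural progenitors derived from WA09 embryonic cells, measured 26.25 hours after chemical dosing. Activity was fitted relative to DMSO.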
For the compound `OC(Cc1ccccc1Cl)(Cn1[nH]cnc1=S)C1(Cl)CC1` (stereo not given), the AC50 was 31.6 µM (active).
For `Cc1ccccc1OP(=O)(Oc1ccccc1C)Oc1ccccc1C`, the AC50 was 25.8 µM (active).
Turning to `CC1(C)[C@H](C(=O)O[C@H](C#N)c2cccc(Oc3ccccc3)c2)[C@@H]1/C=C(\Cl)C(F)(F)F`, the compound was classed as inactive.
In the case of `CCOCn1c(-c2ccc(Cl)cc2)c(C#N)c(Br)c1C(F)(F)F`, the AC50 is 9.2 µM (active).
For the compound `Cc1cc(C(F)(C(F)(F)F)C(F)(F)F)ccc1NC(=O)c1cccc(I)c1C(=O)NC(C)(C)CS(C)(=O)=O`, the outcome was inactive.

Read-out in another test: not listed separately
As to the kind of experiment: BSK_BT_PBMCCytotoxicity: PBMC Cytotoxicity Assessment in the BioMAP Diversity Plus: BT Assay (AID 2284225).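 Also: PBMC viability measured by Alamar Blue dye reduction fluorescence.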 The following applies: primary human B cells with PBMC. An outline of the steps: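 Viability by Alamar Blue reduction (6 h, ex/em 546/580 nm) after 90 h culture of SEB/TSST-1-activated PBMC (20 ng/mL each) given compound 1 h before activation. DMSO served as baseline for curve fitting.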
Consider `CCCCN(CCCC)C(=S)[S-].CCCCN(CCCC)C(=S)[S-].[Ni+2]`, for which the outcome was inactive.
With `Cc1ccc2nc3sc(=O)sc3nc2c1`, the outcome was inactive.
The same measure, in the same setting: under `CCOP(=S)(OCC)OP(=S)(OCC)OCC` stands “inactive”; under `Oc1cccc(-c2ccccc2)c1`, “inactive”.
The same measure, in the same setting: as for `CCOP(=O)(OCC)SCCSCC`, the entry is “inactive”.
With `Oc1ccc(Cc2ccc(O)cc2)cc1`, the result was inactive.
Consider `O=C1C=CC(=O)c2ccccc21`, for which the AC50 was 0.686 µM (active).
On to `O=S(=O)(c1ccc(Cl)cc1)c1cc(Cl)c(Cl)cc1Cl`, for which the result was inactive.
Consider `OC(Cc1ccccc1Cl)(Cn1[nH]cnc1=S)C1(Cl)CC1` (stereo not given), for which the result was inactive.
Consider `COCC(=O)N(c1c(C)cccc1C)[C@H](C)C(=O)OC`, for which the outcome was inactive.
Turning to `O=[N+]([O-])c1cccc2ccccc12`, the result was inactive.
In the case of `Nc1c(Oc2ccccc2)cc(O)c2c1C(=O)c1ccccc1C2=O`, the outcome was inactive.
As to `Cc1ccccc1OP(=O)(Oc1ccccc1C)Oc1ccccc1C`, the result was inactive.
Turning to `O=C(O)COc1cc(Cl)c(Cl)cc1Cl`, the result was inactive.
Take `CC1(C)[C@H](C(=O)O[C@H](C#N)c2cccc(Oc3ccccc3)c2)[C@@H]1/C=C(\Cl)C(F)(F)F`: the outcome was inactive.
For `Cc1cc(Cl)ccc1N`, the outcome was inactive.
On to `CCOC(=O)C(SP(=S)(OC)OC)c1ccccc1` (stereo not given), for which the outcome was inactive.
With `CCN(CC)C(=O)C(Cl)=C(C)OP(=O)(OC)OC`, the result was inactive.
Turning to `Oc1c(Br)cc(Br)cc1Br`, the outcome was inactive.
`NC(=O)CCl`: the result was inactive.
For the compound `c1ccc2sc(SNC3CCCCC3)nc2c1`, the half-maximal activity concentration (AC50) was 30.8 µM (active).

Read-out in a further test: Secreted IgG (sIgG), gene 3500
As to the kind of experiment: BSK_BT_sIgG: BioMAP Diversity Plus: BT Assay for Secreted IgG (sIgG) Biomarker Activity (AID 2284226). The following applies: primary human B cells with PBMC. An outline of the steps:
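Cells (B cells with peripheral blood mononuclear cells) are dosed, cultured 24 h, then supernatant IgG is measured by ELISA. DMSO serves as negative control; curves are fitted for signal increase.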
For `CCCCN(CCCC)C(=S)[S-].CCCCN(CCCC)C(=S)[S-].[Ni+2]`, the AC50 was 2.66 µM (active).
Take `Cc1ccc2nc3sc(=O)sc3nc2c1`: the AC50 was 5 µM (active).
On to `CCOP(=S)(OCC)OP(=S)(OCC)OCC`, for which the result was inactive.
Still for that read-out and setting: as for `Oc1cccc(-c2ccccc2)c1`, the entry is “inactive”.
`CCOP(=O)(OCC)SCCSCC`: the result was inactive.
Still for that read-out and setting: as for `Oc1ccc(Cc2ccc(O)cc2)cc1`, the entry is “inactive”.
With `O=C1C=CC(=O)c2ccccc21`, the concentration at half-maximal activity (AC50) is 0.251 µM (active).
As for `O=S(=O)(c1ccc(Cl)cc1)c1cc(Cl)c(Cl)cc1Cl`, the AC50 is 20 µM (active).
Same read-out and setting: as for `OC(Cc1ccccc1Cl)(Cn1[nH]cnc1=S)C1(Cl)CC1` (stereo not given), the figure is 23.8 µM (active).
`COCC(=O)N(c1c(C)cccc1C)[C@H](C)C(=O)OC`: the result was inactive.
For `O=[N+]([O-])c1cccc2ccccc12`, the result was inactive.
`Nc1c(Oc2ccccc2)cc(O)c2c1C(=O)c1ccccc1C2=O`: the result was inactive.
With `Cc1ccccc1OP(=O)(Oc1ccccc1C)Oc1ccccc1C`, the concentration at half-maximal activity (AC50) is 13.9 µM (active).
On to `O=C(O)COc1cc(Cl)c(Cl)cc1Cl`, for which the outcome was inactive.
As for `CC1(C)[C@H](C(=O)O[C@H](C#N)c2cccc(Oc3ccccc3)c2)[C@@H]1/C=C(\Cl)C(F)(F)F`, the AC50 is 25.1 µM (active) and 28.9 µM (active).
In the case of `Cc1cc(Cl)ccc1N`, the result was inactive.
The same measure, in the same setting: as for `CCOC(=O)C(SP(=S)(OC)OC)c1ccccc1` (stereo not given), the entry is “inactive”; as for `CCN(CC)C(=O)C(Cl)=C(C)OP(=O)(OC)OC`, “inactive”.
In the case of `Oc1c(Br)cc(Br)cc1Br`, the result was inactive.
In the case of `NC(=O)CCl`, the result was inactive.
With `c1ccc2sc(SNC3CCCCC3)nc2c1`, the concentration at half-maximal activity (AC50) was 32 µM (active).

As a reminder, the AC50 is the concentration giving half of the maximal activity seen.
